In PubChem BioAssay (NCI):
Compounds without any hit were thinned out: in the full panel of roughly 83,000, 20% have a hit.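 Activity criterion: percent growth below 10, measured after cells in 96-well plates were exposed to a single compound concentration for 48 hours.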 A number with no mark means an inactive call. Activity calls are given as the source filed them.

Experiments:
Assay in all cases: NCI-60 one-dose screen, 48 h (100 = growth as untreated, 0 = no growth, -100 = all killed)
Details in all cases: 10 µM unless noted
[1] = tested on: SR leukemia
[2] = tested on: RPMI-8226 leukemia
[3] = tested on: OVCAR-8 ovarian
[4] = tested on: OVCAR-5 ovarian
[5] = tested on: OVCAR-4 ovarian
[6] = tested on: SK-OV-3 ovarian
[7] = tested on: IGROV1 ovarian
[8] = tested on: OVCAR-3 ovarian
[9] = tested on: HS 578T breast
[10] = tested on: NCI/ADR-RES ovarian

SMILES | growth [1] | growth [2] | growth [3] | growth [4] | growth [5] | growth [6] | growth [7] | growth [8] | growth [9] | growth [10]
C#CCOc1ccc(C(Nc2ccc(Cl)cc2)c2nnnn2C2CCCCC2)cc1 (stereo not drawn) | 81% | 76.9% | 93.5% | 85.5% | 82.6% | 98.2% | 84.3% | 101% | 79.9% | 
CN1CCN(c2ccc3c(C(N)=O)c(NC(=O)c4ccc(C(C)(C)C)cc4)sc3c2)CC1 | 34.7% | 20.1% | 95.4% | 81.1% | 92.3% | 107% | 90.3% | 79.3% | 91.2% | 
CN1C(=O)N(C)C2C1NN=c1s/c(=C\c3ccccn3)c(=O)n12 (stereo not drawn) | 114% | 101% | 101% | 109% | 105% | 110% | 102% | 115% | 104% | 
COc1cc2cc(Oc3ccc(NC(=O)c4cccc(C(F)(F)F)c4)cc3)c(C)nc2cc1OCCN(C)C | 28.6% | 73.1% | 89.8% | 103% | 80.5% | 108% | 93.2% | 102% | 74.8% | 
Oc1ccc(CSc2nnc(-c3ccncc3)o2)c2cccnc12 | 50.4% | 5.35% (active) | 15.8% | 35.7% | 19.7% | 4.05% (active) | 22.4% | 19.8% | 5.36% (active) | 
COc1cc2cc(Oc3ccc(NC(=O)Nc4cccc(C(F)(F)F)c4)cc3)c(C)nc2cc1OCCN(C)C | 26.1% | 92.3% | 97.9% | 108% | 92.9% | 107% | 102% | 122% | 112% | 
COc1ccc(N2C(=O)c3cc(OC)c(OC)cc3NC2SCc2ccccc2)cc1 (stereo not drawn) | 83.5% | 114% | 103% | 109% | 102% | 112% | 102% | 125% | 125% | 99.7%
C=C1C(=O)O[C@@H]2/C=C(/C)C3=CC(=O)[C@@](C)(C[C@H](OC(=O)/C(C)=C\C)[C@@H]12)O3 | 2.49% (active) | -11.3% (active) | 8.15% (active) | 4.42% (active) | 21% | 92.6% | 19% | 2.79% (active) | 46.5% | 17.4%
COc1cccc(/C=C/C(=O)c2ccc(NC(=O)COc3cccc4cccnc34)cc2)c1 | 74.6% | 73.4% | 98.1% | 103% | 101% | 104% | 100% | 102% | 100% | 
Cc1ccc(NC(=O)c2ccc(CN3CCN(C)CC3)c(I)c2)cc1Oc1ccc(-c2[nH]nc3ncnc(N)c23)cc1 | 4.76% (active) | -3.29% (active) | 91.8% | 95.8% | 96.1% | 109% | 88% | 102% | 66.2% | 44.5%
CCCCCCNC(=O)Oc1ccc(/C(=C(\C)c2ccc(Cl)cc2)c2ccc(OCCN(C)C)cc2)cc1 | 2% (active) | -11.6% (active) | 84.8% | 78.1% | 74.5% | 94.4% | 44.7% | 66.4% | 80.6% | 62.9%
CC1=CC(=O)CC(C)(C)[C@@]1(O)/C=C/C(C)=C\C(=O)O | 0.555% (active) | -28.4% (active) | -11.9% (active) | -25% (active) | -15.9% (active) | -22% (active) | -12.5% (active) | -19.5% (active) | -8.17% (active) | -15.6% (active)
COc1cc(/C=C/C(=O)c2ccc(NC(=O)COc3cccc4cccnc34)cc2)cc(OC)c1OC | 11.4% | 12.9% | 79.7% | 128% | 84.3% | 118% | 69.4% | 47.9% | 93.8% | 71.7%
COc1cc(O)c2c(c1)[C@H]1O[C@@H]1C[C@H](O)[C@H](O)C(=O)/C=C\C[C@H](C)OC2=O | 22.3% | 24.5% | 59.3% | 61.5% | 27% | 80.2% | 39% | 32.1% | 76.6% | 78.7%
O=C(/C=C1\C=CN(CCCCF)c2ccccc21)n1ccc2ccccc21 | 107% | 102% | 106% | 99.2% | 85.4% | 95.9% | 74.9% | 126% | 119% | 108%
CCCC(=O)NC(c1cccnc1)c1ccc2c(C)ccnc2c1O (stereo not drawn) | 41.2% | 32.1% | 21.1% | 32.3% | 11.2% | 19.7% | 19.2% | 13.1% | 67.6% | 9.99% (active)
Cc1cc2nc(C(Cl)Cl)nc(-c3ccco3)n2n1 | 86.8% | 44.3% | 80.5% | 75.8% | 79.5% | 93.3% | 91.1% | 22.4% | 94% | 62.6%
Cn1cc(-c2nnc(N)nc2-c2cn(C)c3ccc(F)cc23)c2cc(F)ccc21 | 85.6% | 106% | 89.6% | 103% | 97.4% | 112% | 101% | 103% | 90.8% | 99.8%
NC(=O)N1N=C(c2cc3ccccc3oc2=O)CC1c1cn(-c2ccccc2)nc1-c1ccc(Cl)cc1 (stereo not drawn) | 44.2% | 48.4% | 37.1% | 64.9% | 34.9% | 75.6% | 28.8% | 17.6% | 65.1% | 29.3%
Oc1ccc(-c2nnc(SCc3ccc(O)c4ncccc34)o2)cc1 | 37.4% | 4.27% (active) | 15.9% | 27.1% | 9.9% (active) | -3.56% (active) | 3.93% (active) | 6.01% (active) | -0.346% (active) | 7.18% (active)
CN(C)CCn1c2ccc(N)cc2c2nc3ccccc3nc21 | 33.3% | 24.6% | 35.7% | 41% | 53.5% | 37.4% | 23.2% | 37% | 76.2% | 28.1%
COc1ccc(Cn2cc3c(c2-c2cc(OC)c(OC)c(OC)c2)CCCc2cnoc2-3)cc1N | 18% | 19.9% | 47.3% | 38.2% | 80.9% | 65.6% | 35.2% | 7.33% (active) | 13% | 15.5%
NC(=O)C(=Cc1ccc(Cl)cc1)C(N)=O | 53.3% | 41.9% | 65.6% | 78.2% | 62.3% | 117% | 59.1% | 52% | 89.7% | 57.1%
O=C(Nc1ccc(F)cc1)c1cc(-c2ccc(F)cc2F)ccc1O | 26.2% | -11.7% (active) | 7.54% (active) | 69.4% | 11.2% | -8.88% (active) | 14.7% | 6.06% (active) | 6.19% (active) | 5.27% (active)
O=C(CN1C(=O)CSC1=O)Nc1ccc(C(=O)/C=C/c2cc3ccccc3nc2Cl)cc1 | 36.7% | -13.2% (active) | 77.7% | 101% | 46.4% | 101% | 66.9% | 87.4% | 82.7% | 89.5%
C=C(C)C(=O)O[C@H]1C[C@@]2(C)OC(=CC2=O)[C@H](C)[C@H](O)[C@H]2OC(=O)C(=C)[C@@H]21 | 38.1% | 27.1% | 71.9% | 98.6% | 82.3% | 89.7% | 69.7% | 20.1% | 95.4% | 84.1%
